{"source": "the supplement of paper PMC8728848", "binders": {"B1": {"name": "Intelectin 1 (Homo sapiens), Q8WWA0 (protein)", "chain": "MNQLSFLLFLIATTRGWSTDEANTYFKEWTCSSSPSLPRSCKEIKDECPSAFDGLYFLRTENGVIYQTFCDMTSGGGGWTLVASVHENDMRGKCTVGDRWSSQQGSKAVYPEGDGNWANYNTFGSAEAATSDDYKNPGYYDIQAKDLGIWHVPNKSPMQHWRNSSLLRYRTDTGFLQTLGHNLFGIYQKYPVKYGEGKCWTDNGPVIPVVYDFGDAQKTASYYSPYGQREFTAGFVQFRVFNNERAANALCAGMRVTGCNTEHHCIGGGGYFPEASPQQCGDFSGFDWSGYGTHVGYSSSREITEAAVLLFYR"}}, "assay_in_all_cases": "glycan array binding signal (z-score within array); higher = stronger binding", "settings_in_all_cases": "glycan notation: IUPAC condensed, linker removed", "key": {"[1]": {"molecular_target": "Fuc(a1-2)Gal", "outline": "(§1)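 The Consortium for Functional Glycomics database supplied 3228 glycan arrays, of which those lacking an available protein sequence were dropped. The binding signal, a within-array Z-score, was averaged across arrays of the same protein sequence and across linkers. Negative scores can be read as non-binding.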"}, "[2]": {"molecular_target": "Fuc(a1-2)Gal(b1-3)GalNAc", "outline": "as §1"}, "[3]": {"molecular_target": "Fuc(a1-2)Gal(b1-3)GalNAc(b1-3)Gal(a1-4)Gal(b1-4)Glc", "outline": "as §1"}, "[4]": {"molecular_target": "Fuc(a1-2)Gal(b1-3)GlcNAc", "outline": "as §1"}, "[5]": {"molecular_target": "Fuc(a1-2)Gal(b1-3)GlcNAc(b1-3)GalNAc", "outline": "as §1"}, "[6]": {"molecular_target": "Fuc(a1-2)Gal(b1-3)GlcNAc(b1-3)[Neu5Ac(a2-6)Gal(b1-4)GlcNAc(b1-6)]Gal(b1-4)Glc", "outline": "as §1"}, "[7]": {"molecular_target": "Fuc(a1-2)[Gal(a1-3)]Gal(b1-4)[Fuc(a1-3)]GlcNAc(b1-3)GalNAc", "outline": "as §1"}, "[8]": {"molecular_target": "Fuc(a1-2)[GalNAc(a1-3)]Gal(b1-3)GlcNAc(b1-2)Man(a1-3)[Fuc(a1-2)[GalNAc(a1-3)]Gal(b1-3)GlcNAc(b1-2)Man(a1-6)]Man(b1-4)GlcNAc(b1-4)[Fuc(a1-6)]GlcNAc", "outline": "as §1"}, "[9]": {"molecular_target": "Fuc(a1-2)[GalNAc(a1-3)]Gal(b1-4)GlcNAc(b1-3)Gal(b1-4)GlcNAc", "outline": "as §1"}, "[10]": {"molecular_target": "Fuc(a1-3)[Gal(b1-4)]GlcNAc(b1-2)Man(a1-3)[Fuc(a1-3)[Gal(b1-4)]GlcNAc(b1-2)Man(a1-6)]Man(b1-4)GlcNAc(b1-4)[Fuc(a1-6)]GlcNAc", "outline": "as §1"}, "[11]": {"molecular_target": "Gal(a1-3)GalNAc", "outline": "as §1"}, "[12]": {"molecular_target": "Gal(b1-3)GalNAc(a1-3)[Fuc(a1-2)]Gal(b1-4)Glc", "outline": "as §1"}, "[13]": {"molecular_target": "Gal(b1-3)GlcNAc(b1-6)Gal(b1-4)GlcNAc", "outline": "as §1"}, "[14]": {"molecular_target": "Gal(b1-3)[Fuc(a1-4)]GlcNAc(b1-3)Gal(b1-4)GlcNAc", "outline": "as §1"}, "[15]": {"molecular_target": "Gal(b1-3)[Neu5Ac(b2-6)]GalNAc", "outline": "as §1"}, "[16]": {"molecular_target": "Gal(b1-4)GlcNAc(b1-3)Gal(b1-4)Glc", "outline": "as §1"}, "[17]": {"molecular_target": "Gal6S(b1-3)GlcNAc6S", "outline": "as §1"}, "[18]": {"molecular_target": "Gal6S(b1-4)Glc", "outline": "as §1"}, "[19]": {"molecular_target": "GalNAc(b1-3)Gal", "outline": "as §1"}, "[20]": {"molecular_target": "GalNAc(b1-3)Gal(a1-6)Gal(b1-4)Glc", "outline": "as §1"}, "[21]": {"molecular_target": "GalNAc(b1-3)GalNAc", "outline": "as §1"}, "[22]": {"molecular_target": "GalNAc(b1-4)GlcNAc(b1-2)Man(a1-3)[GalNAc(b1-4)GlcNAc(b1-2)Man(a1-6)]Man(b1-4)GlcNAc(b1-4)GlcNAc", "outline": "as §1"}, "[23]": {"molecular_target": "Glc(a1-6)Glc(a1-6)Glc", "outline": "as §1"}, "[24]": {"molecular_target": "GlcNAc(a1-4)Gal(b1-4)GlcNAc(b1-3)Gal(b1-4)GlcNAc", "outline": "as §1"}, "[25]": {"molecular_target": "GlcNAc(a1-4)Gal(b1-4)GlcNAc(b1-3)Gal(b1-4)[Fuc(a1-3)]GlcNAc(b1-3)Gal(b1-4)[Fuc(a1-3)]GlcNAc", "outline": "as §1"}, "[26]": {"molecular_target": "GlcNAc(b1-2)Man(a1-3)[GlcNAc(b1-2)Man(a1-6)]Man(b1-4)GlcNAc(b1-4)GlcNAc", "outline": "as §1"}, "[27]": {"molecular_target": "GlcNAc(b1-2)[GlcNAc(b1-6)]Man(a1-6)[GlcNAc(b1-2)Man(a1-3)][GlcNAc(b1-4)]Man(b1-4)GlcNAc(b1-4)GlcNAc", "outline": "as §1"}, "[28]": {"molecular_target": "Man(a1-2)Man(a1-2)Man(a1-3)Man", "outline": "as §1"}, "[29]": {"molecular_target": "Man(a1-2)Man(a1-3)[Man(a1-2)Man(a1-6)]Man(a1-6)[Man(a1-2)Man(a1-2)Man(a1-3)]Man", "outline": "as §1"}, "[30]": {"molecular_target": "Man(a1-3)[Man(a1-6)]Man(a1-6)[Man(a1-3)]Man(b1-4)GlcNAc(b1-4)GlcNAc", "outline": "as §1"}, "[31]": {"molecular_target": "Neu5Ac(a2-3)Gal(b1-3)GlcNAc(b1-3)Gal(b1-4)GlcNAc", "outline": "as §1"}, "[32]": {"molecular_target": "Neu5Ac(a2-3)Gal(b1-3)[Neu5Ac(a2-3)Gal(b1-4)]GlcNAc", "outline": "as §1"}, "[33]": {"molecular_target": "Neu5Ac(a2-3)Gal(b1-3)[Neu5Ac(a2-6)]GalNAc", "outline": "as §1"}, "[34]": {"molecular_target": "Neu5Ac(a2-3)Gal(b1-4)[Fuc(a1-3)]GlcNAc(b1-3)Gal", "outline": "as §1"}, "[35]": {"molecular_target": "Neu5Ac(a2-8)Neu5Ac(a2-3)Gal(b1-4)Glc", "outline": "as §1"}, "[36]": {"molecular_target": "Neu5Ac(a2-8)Neu5Ac(a2-3)[Gal(b1-3)GalNAc(b1-4)]Gal(b1-4)Glc", "outline": "as §1"}, "[37]": {"molecular_target": "Neu5Gc(a2-6)GalNAc", "outline": "as §1"}}, "note": "The full list was thinned out, with the strongest signals kept by preference."}
{"binder": "B1", "values": [{"measurement": "glycan array binding signal (z-score)", "setting": "[1]", "value": 2.53}, {"measurement": "glycan array binding signal (z-score)", "setting": "[2]", "value": -0.327}, {"measurement": "glycan array binding signal (z-score)", "setting": "[3]", "value": 0.742}, {"measurement": "glycan array binding signal (z-score)", "setting": "[4]", "value": 0.069}, {"measurement": "glycan array binding signal (z-score)", "setting": "[5]", "value": 0.22}, {"measurement": "glycan array binding signal (z-score)", "setting": "[6]", "value": 4.21}, {"measurement": "glycan array binding signal (z-score)", "setting": "[7]", "value": -0.244}, {"measurement": "glycan array binding signal (z-score)", "setting": "[8]", "value": 1.21}, {"measurement": "glycan array binding signal (z-score)", "setting": "[9]", "value": -0.387}, {"measurement": "glycan array binding signal (z-score)", "setting": "[10]", "value": 0.394}, {"measurement": "glycan array binding signal (z-score)", "setting": "[11]", "value": -0.41}, {"measurement": "glycan array binding signal (z-score)", "setting": "[12]", "value": 0.06}, {"measurement": "glycan array binding signal (z-score)", "setting": "[13]", "value": 0.042}, {"measurement": "glycan array binding signal (z-score)", "setting": "[14]", "value": 1.33}, {"measurement": "glycan array binding signal (z-score)", "setting": "[15]", "value": 2.22}, {"measurement": "glycan array binding signal (z-score)", "setting": "[16]", "value": 0.614}, {"measurement": "glycan array binding signal (z-score)", "setting": "[17]", "value": 1.05}, {"measurement": "glycan array binding signal (z-score)", "setting": "[18]", "value": -0.449}, {"measurement": "glycan array binding signal (z-score)", "setting": "[19]", "value": 2.09}, {"measurement": "glycan array binding signal (z-score)", "setting": "[20]", "value": -0.442}, {"measurement": "glycan array binding signal (z-score)", "setting": "[21]", "value": -0.802}, {"measurement": "glycan array binding signal (z-score)", "setting": "[22]", "value": 0.358}, {"measurement": "glycan array binding signal (z-score)", "setting": "[23]", "value": 0.027}, {"measurement": "glycan array binding signal (z-score)", "setting": "[24]", "value": 3.85}, {"measurement": "glycan array binding signal (z-score)", "setting": "[25]", "value": 3.27}, {"measurement": "glycan array binding signal (z-score)", "setting": "[26]", "value": -0.457}, {"measurement": "glycan array binding signal (z-score)", "setting": "[27]", "value": 0.148}, {"measurement": "glycan array binding signal (z-score)", "setting": "[28]", "value": 1.53}, {"measurement": "glycan array binding signal (z-score)", "setting": "[29]", "value": -0.313}, {"measurement": "glycan array binding signal (z-score)", "setting": "[30]", "value": -0.432}, {"measurement": "glycan array binding signal (z-score)", "setting": "[31]", "value": 0.545}, {"measurement": "glycan array binding signal (z-score)", "setting": "[32]", "value": -0.157}, {"measurement": "glycan array binding signal (z-score)", "setting": "[33]", "value": -0.094}, {"measurement": "glycan array binding signal (z-score)", "setting": "[34]", "value": -0.21}, {"measurement": "glycan array binding signal (z-score)", "setting": "[35]", "value": 0.12}, {"measurement": "glycan array binding signal (z-score)", "setting": "[36]", "value": 0.572}, {"measurement": "glycan array binding signal (z-score)", "setting": "[37]", "value": 0.523}]}
